Measurements as given in PubChem BioAssay (NCATS).
Records with an inconclusive call do not appear. Calls of active or inactive are those of the source. Calls follow the shape of the dose curve; as a rule, active = well fitted curve in the direction sought with a large enough effect; inconclusive = small, poorly fitted or top-dose-only effect, or another doubt; inactive = no such curve, though single readings can be large; an effect the other way counts as inactive or inconclusive.

Key:
[1] = target: Glutathione peroxidase 1 (Homo sapiens) (UniProt P07203); assay: Primary qHTS Assay for Inhibitors of Recombinant Selenoprotein Glutathione Peroxidase 1 (GPX1) (AID 1845191); also: nearly all actives have a fitted effect of over 65% in size; also: potency is read from the fitted curve at half-maximal effect; as to activity, negative = inhibition: % is scaled to controls: 0 for no effect and ±100 for the full control effect
In short: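 GR-coupled readout: NADPH consumption tracked by fluorescence, ex 340/em 450 nm, at t=0 and after 15 min at RT. Final mix 10 nM GPX1, 1 mM GSH, 0.5 mM CHP, 0.5 mM NADPH, 100 nM GR, 0.01% BSA, following 30 min enzyme–compound preincubation.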

[2] = target: Phospholipid hydroperoxide glutathione peroxidase GPX4 (Homo sapiens) (UniProt P36969); assay: Primary qHTS Assay for Inhibitors of Recombinant Selenoprotein Glutathione Peroxidase 4 (GPX4) (AID 1845192); also: nearly all actives have a fitted effect of over 65% in size; also: potency is read from the fitted curve at half-maximal effect
In short: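 Steps: GPX4 plus compound, 30 min RT; add GR/GSH/NADPH master mix; start with cumene hydroperoxide; read 340/450 nm fluorescence at 0 and 15 min. Finals were 200 nM GPX4, 1 mM GSH, 0.5 mM CHP, 0.5 mM NADPH, 100 nM GR.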

[3] = target: Luciferin 4-monooxygenase (Photinus pyralis) (UniProt P08659); assay: Primary firefly luciferase (FLuc) qHTS assay for identification of artifact compounds. (AID 1845220); also: nearly all actives have a fitted effect of over 60% in size
In short: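 Enzymatic FLuc inhibition assay: compounds pre-exposed to luciferin/ATP (10 uM each) for 15 min, then purified P. pyralis enzyme at 10 nM added. Read-out: luminescence at 5 min.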

[4] = Primary fluorescence-based thiol-reactive (MSTI) qHTS assay for identification of artifact compounds. (AID 1845221); also: nearly all actives have a fitted effect of over 65% in size; also: potency is read from the fitted curve at half-maximal effect;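 as to activity change, negative = thiol reactive: series mostly up to about 54 µM; thiol-reactive compounds lower the probe fluorescence signal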
In short: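 qHTS titration of compound; 4 uM MSTI, PBS pH 7.4, 2% DMSO; 1 h RT, dark; fluorescence 525/598 nm; normalized to Acetyl-MSTI and MSTI; 4-parameter Hill fit.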

[5] = tested on: Nanoluciferase (engineered Oplophorus gracilirostris luciferase); assay: Primary Nanoluciferase (NLuc) qHTS assay for identification of artifact compounds. (AID 1845222);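 also: NLuc secreted into diluted conditioned medium of S16 cells; series mostly up to about 54 µM; 0% = DMSO and -100% = no enzyme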
In short: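 S16 cell supernatant NLuc, 1:55; cpds qHTS; 15 min RT dark; Nano-Glo substrate 1:100, 5 min; luminescence; Hill fit of % inhibition.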

[6] = Primary redox qHTS assay for identification of artifact compounds. (AID 1845223);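 also: 0% = DMSO and 100% = reference compound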
In short: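 Redox-cycling detection via DTT (250 uM final) oxidation coupled to Amplex Red (25 uM)/HRP (250 mU/mL) in HBSS. 15 min preincubation plus 30 min after DTT, room temperature. Ex/Em 525/598 nm; 4-parameter Hill fit against DMSO and 10 uM DA3003.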

Sequence of Phospholipid hydroperoxide glutathione peroxidase GPX4 (Homo sapiens) (P36969 whole entry, looked up): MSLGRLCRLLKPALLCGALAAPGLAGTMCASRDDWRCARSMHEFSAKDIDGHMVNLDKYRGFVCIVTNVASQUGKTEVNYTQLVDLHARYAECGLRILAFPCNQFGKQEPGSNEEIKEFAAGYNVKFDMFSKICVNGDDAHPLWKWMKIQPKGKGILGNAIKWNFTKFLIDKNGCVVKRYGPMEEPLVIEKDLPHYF
Sequence of Glutathione peroxidase 1 (Homo sapiens) (P07203 whole entry, looked up): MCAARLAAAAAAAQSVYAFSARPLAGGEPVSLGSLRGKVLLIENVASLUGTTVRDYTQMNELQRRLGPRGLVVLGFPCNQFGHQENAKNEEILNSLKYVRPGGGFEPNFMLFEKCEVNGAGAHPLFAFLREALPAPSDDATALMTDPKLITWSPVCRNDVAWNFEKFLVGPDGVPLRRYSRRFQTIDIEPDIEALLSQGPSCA

Cc1ccc(NC(=O)N2CCN(c3nc(N)nc4sc(-c5cccnc5)nc34)CC2)cc1
inactive: Potency [3] | Potency [4] | Potency [5] | Potency [6]
active: Potency [1] 14.3 µM | Potency [2] 2.55 µM

COC1CC(=O)C23C(=O)NC(CC(C)C)C2C(C)C(C)=CC3/C=C(\C)CCCC1O (stereo not given)
inactive: Potency [1] | Potency [2] | Potency [3] | Potency [4] | Potency [5] | Potency [6]

Cc1cn(CCN2CCN(c3ccccc3-c3cc(C#N)cc(C(=O)NCCCN4CCCC4)c3)CC2)c2ccccc12
inactive: Potency [1] | Potency [2] | Potency [3] | Potency [4] | Potency [5] | Potency [6]

Cc1cc(N2CCN(C(=O)Oc3ccc(-c4ccccc4)cn3)CC2)c2ccccc2n1
inactive: Potency [1] | Potency [2] | Potency [3] | Potency [4] | Potency [5] | Potency [6]

CC(C)n1c(=O)c(C(=O)NC2CC3CCC(C2)N3C[C@@H](O)CN(C)S(C)(=O)=O)cc2ccccc21 (stereo not given in full)
inactive: Potency [1] | Potency [2] | Potency [3] | Potency [4] | Potency [5] | Potency [6]

CCCNCCc1ccc(NS(=O)(=O)c2ccc(OC(F)(F)F)cc2)cc1
inactive: Potency [1] | Potency [2] | Potency [3] | Potency [4] | Potency [5] | Potency [6]

COc1ccc(S(=O)(=O)Nc2cc(Cl)cc(Cl)c2OC)cc1N1CCNCC1
inactive: Potency [1] | Potency [2] | Potency [3] | Potency [4] | Potency [5] | Potency [6]

Cc1c(C2=CCN(C(=O)N(C)C(C)C)CC2)nnn1-c1cccnc1F
inactive: Potency [1] | Potency [2] | Potency [3] | Potency [4] | Potency [5] | Potency [6]

CC1(C)CC[C@]2(C(=O)O)[C@H](O)C[C@]3(C)C(=CCC4[C@@]5(C)CC[C@H](O[C@@H]6O[C@H](CO[C@@H]7OC[C@H](O)[C@H](O)[C@H]7O[C@@H]7OC[C@H](O)[C@H](O)[C@H]7O)[C@@H](O)[C@H](O)[C@H]6O)C(C)(C)C5CC[C@]43C)[C@@H]2C1 (stereo not given in full)
inactive: Potency [1] | Potency [2] | outcome [3] inactive [at 11.6 µM] | activity change, negative = thiol reactive [4] 133% [at 11.5 µM] | activity, negative = inhibition [5] 1.1% [at 11.6 µM] | redox activity (% of DA3003) [6] 16.3% [at 11.5 µM]

C=C1C(=O)O[C@@H]2/C=C(\C)CC/C=C(/C=O)[C@H](OC)[C@@H](OC(=O)C(C)C)[C@@H]12
inactive: Potency [1] | Potency [2] | Potency [3] | Potency [4] | Potency [5] | Potency [6]

COC(=O)C(Cc1ccc(OCCn2c(=O)sc3cc(C(=O)c4ccccc4)ccc32)cc1)C(=O)OC
inactive: Potency [1] | Potency [2] | Potency [3] | Potency [4] | Potency [5] | Potency [6]

Fc1ccc(-c2nc(-c3c(F)cccc3F)[nH]c2-c2ccncc2)cc1
inactive: Potency [1] | Potency [2] | Potency [3] | Potency [4] | Potency [5] | Potency [6]

O=c1[nH]c([C@@H]2CCCN2)nc2c1oc1ccc(Cl)cc12
inactive: Potency [1] | Potency [2] | Potency [3] | Potency [4] | Potency [5] | Potency [6]

Cc1nc2c(C(F)(F)F)cccc2nc1-c1ccc(-c2cccc(S(C)(=O)=O)c2)cc1
inactive: Potency [1] | Potency [2] | Potency [3] | Potency [4] | Potency [5] | Potency [6]

O=C(C(Cc1cccc(C(F)(F)F)c1)NS(=O)(=O)c1cc(F)c2c(c1)CCNC2)N1CCCC1 (stereo not given)
inactive: Potency [1] | Potency [2] | Potency [3] | Potency [4] | Potency [5] | Potency [6]

CC(=O)O[C@H]1[C@@]2(O)C[C@H](C)[C@H](OC(=O)c3ccccc3)[C@@H]2[C@@H](OC(=O)CO)[C@]2(OC(C)=O)C[C@H]3C(=O)C(C)(C)C[C@@H]3[C@@]1(C)[C@H]2OC(C)=O
inactive: Potency [1] | Potency [2] | Potency [3] | Potency [4] | Potency [5] | Potency [6]

O=C(NCCN1CCC(n2c(=O)[nH]c3ccccc32)CC1)c1ccc2ccccc2c1
inactive: Potency [1] | Potency [2] | Potency [3] | Potency [4] | Potency [5] | Potency [6]

N#CC(CCCN1CCN(/N=C/c2cccnc2)CC1)(c1ccccc1)c1ccccc1
inactive: Potency [1] | Potency [2] | Potency [3] | Potency [4] | Potency [5] | Potency [6]

COC1CCN(C(=O)c2cc(Cc3n[nH]c(=O)c4ccccc34)ccc2F)CC1
inactive: Potency [1] | Potency [2] | Potency [3] | Potency [4] | Potency [5] | Potency [6]

CC(=O)O[C@@H]1C[C@@]2(C)C(CC[C@]3(C)C2CC=C2C4CC(C)(C)CC[C@]4(C(=O)O)CC[C@]23C)C(C)(C)[C@H]1O (stereo not given in full)
inactive: Potency [1] | Potency [2] | Potency [3] | Potency [4] | Potency [5] | Potency [6]

C=C1C(=O)OC2/C=C(\CO)CC/C=C(\C=O)C(OC)C(OC(=O)C(C)CC)C12 (stereo not given)
inactive: Potency [1] | Potency [2] | Potency [3] | Potency [5] | Potency [6]
active: Potency [4] 4.12 µM

C1=C/COCc2cc(ccc2OCCN2CCCC2)Nc2nccc(n2)-c2cccc(c2)COC/1
inactive: Potency [1] | Potency [2] | Potency [3] | Potency [4] | Potency [5] | Potency [6]

CN(C)CCN(Cc1ccc(-c2ccc(CNCCc3ccccc3)cc2)cc1)C(=O)CCC1CCCC1
inactive: Potency [1] | Potency [2] | Potency [3] | Potency [4] | Potency [5] | Potency [6]

COc1ccc(S(=O)(=O)N2CCC[C@H]2C(=O)Nc2cc(C)cc(C)c2)cc1
inactive: Potency [1] | Potency [2] | Potency [3] | Potency [4] | Potency [5] | Potency [6]

COc1cc(/C=N\NC(=O)c2ccc3c(c2)OCO3)ccc1OCc1ccccc1
inactive: Potency [1] | Potency [2] | Potency [3] | Potency [4] | Potency [5] | Potency [6]
